Structures are written as SMILES. Records with an inconclusive call do not appear. Entries that show only a call come without a potency. Activity calls are given as the source filed them. The call rests on the fitted dose curve; in most records, active means well fitted activation curve with a large enough effect; inconclusive means small, poorly fitted or top-dose-only effect; inactive means flat fitted curve, though single readings scatter.

The test is described as follows: qHTS for Inhibitors of Cell Surface uPA Generation: FP59 Counterscreen for Cherry-picked Compounds. To be noted: FP59 anthrax toxin cytotoxicity counterscreen, cells; series mostly up to 115 µM. (In general: qHTS replaces the single test concentration by a dilution series.)
Regarding `Cc1ccc(C(=O)NC(=S)Nc2ccc3[nH]c(=O)[nH]c3c2)c(C)c1`, the Potency result is “inactive”.

With `COc1cc(C(C)=O)ccc1OCc1cn(CC(=O)c2ccc(O)cc2)nn1`, the Potency result is “inactive”.

`Cc1cc(N)n(Cc2ccc(Cl)cc2)n1`: the Potency entry was “inactive”.

For `CN(C)S(=O)(=O)c1cccc(C(=O)OCC(=O)NCc2ccc3c(c2)OCO3)c1`, the Potency result was “inactive”.

On to `CCc1ccccc1NC(=O)CN(C)C(=O)CSc1nnc(Nc2cccc(C)c2C)s1`, for which the Potency result is “inactive”.

In the case of `COc1ccc(C2=NS(=O)(=O)N(C)C(C(=O)NCc3ccccn3)=C2)cc1`, the Potency result was “inactive”.

Take `CSc1ccc(CNCCCN(C)C)cc1`: the Potency result was “inactive”.

With `CC1(C)S[C@@H]2[C@H](NC(=O)C(C(=O)O)c3ccccc3)C(=O)N2[C@H]1C(=O)O` (some centres undefined), the Potency entry was “inactive”.

As to `CCCCCCCCCOC(=O)C1N2C(=O)[C@@H](NC(=O)COc3ccccc3)[C@H]2SC1(C)C` (some centres undefined), the Potency result is “inactive”.

For `CC1CCCN(C(=O)c2ccc(-c3ccccc3Cl)o2)C1` (centres undefined), the Potency entry was “inactive”.

Consider `COc1cc2cc(CN(CCN3CCOCC3)C(=O)Nc3ccc(F)cc3)c(=O)[nH]c2cc1OC`, for which the Potency result was “inactive”.

As to `COc1cc2c(cc1OC)CN(C(=O)c1ccc(-c3ccccc3)cc1)CC2`, the Potency entry is “inactive”.

On to `C/C=C(/C(=C/C)c1ccc(O)cc1)c1ccc(O)cc1`, for which the Potency result is “inactive”.

In the case of `CCCCn1c(=NC(=O)c2ccco2)c(C(=O)OCC)cc2c(=O)n3cccc(C)c3nc21`, the Potency result was “inactive”.

With `Cc1ccc(S(=O)(=O)N2CCC(C(=O)OC(C)C(=O)NC3CCCCC3C)CC2)cc1` (centres undefined), the Potency entry was “inactive”.

Take `Oc1ccc(/C=N/Nc2cccc(Cl)n2)c(O)c1`: the Potency result is “inactive”.

Take `NC(=O)C1CCN(C(=O)c2cccc3ccccc23)CC1`: the Potency entry is “inactive”.

`Cc1cc(-c2ccccc2)nc(N/N=C/c2ccc(N(C)C)cc2)n1`: the Potency result is “inactive”.

On to `CCC1=NN(C(=O)C(=O)Nc2ccc(OC)cc2)C(O)(C(F)(F)F)C1` (centres undefined), for which the Potency entry was “inactive”.

On to `O=C(O)CNS(=O)(=O)c1ccc2c(c1)Cc1cc(S(=O)(=O)NCC(=O)O)ccc1-2`, for which the Potency result is “inactive”.

As for `Cc1cc(N2C(=O)C(O)=C(C(=O)c3ccco3)C2c2ccc(Cl)cc2)no1` (centres undefined), the Potency result was “inactive”.

Regarding `Cc1cc2c(cc1S(=O)(=O)Nc1ccc(F)cc1)n(C)c(=O)c(=O)n2C`, the Potency result is “inactive”.

For `Cc1nn(-c2ccc(F)cc2)c(C)c1NS(=O)(=O)c1ccc(Cl)cc1`, the Potency result was “inactive”.

Regarding `COc1ccc(C)cc1NC(=O)NNC(=O)C1CCC(C(C)(C)C)CC1` (centres undefined), the Potency result was “inactive”.

Regarding `O=C(NC1CCCCC1)C(c1ccco1)N(C(=O)c1csnn1)c1cccc(Cl)c1` (centres undefined), the Potency result was “inactive”.

For `CCc1cc(CC)c(/C=N/NC(N)=O)c(CC)c1`, the Potency entry is “inactive”.

As for `COc1ccc(C(=O)NCC(=O)N/N=C/c2c(C)[nH]c3ccccc23)cc1`, the Potency result was “inactive”.

Turning to `O=C(O)c1ccc(-c2ccc(/C=C3\NC(=O)N(Cc4ccc(Cl)cc4)C3=O)o2)cc1`, the Potency entry was “inactive”.

For the compound `CCN1CCN(C(c2ccccc2)c2nnnn2Cc2ccc3c(c2)OCO3)CC1` (centres undefined), the Potency result is “inactive”.

Regarding `Cc1ccc(-n2ncc(C(=O)NC3CC3)c2C2CCN(C(=O)OC(C)(C)C)CC2)cc1`, the Potency entry is “inactive”.

With `CCC1(CC)NC(=O)N(CC(=O)OCC(=O)c2cc(C)c(C)cc2C)C1=O`, the Potency entry was “inactive”.

For the compound `CCOC(=O)c1c(NC(=S)NC)sc2c1CCCC2`, the Potency entry was “inactive”.

Take `O=C(CSc1ccc(Cl)cc1)Nc1ccc(C2SCCS2)cc1`: the Potency result was “inactive”.

Consider `CC(C)c1ccc(SCc2noc(C(=O)NCC3CCCO3)c2C(=O)O)cc1` (centres undefined), for which the Potency result was “inactive”.

For the compound `COc1ccc(C2=C/C(=C\c3ccccc3OC(C)=O)C(=O)O2)cc1`, the Potency result is “inactive”.

On to `O=C1NCCN1C(=O)N(c1ccccc1)c1ccccc1`, for which the Potency entry was “inactive”.

In the case of `O=C(Nn1cnnc1)c1ccc(Cl)c(Cl)c1`, the Potency result was “inactive”.

Regarding `O=C1C[C@@H]2CCN3C(=O)CCC[C@@H]([C@H]23)[C@H]1Cc1ccccc1`, the Potency entry was “inactive”.

On to `COCCNC(=O)COCc1cc(-c2ccc3c(c2)OCO3)on1`, for which the Potency result is “inactive”.

(Values after PubChem BioAssay AID720517 (National Center for Advancing Translational Sciences (NCATS), 2013).)
